Here are results for 39 compounds from PubChem BioAssay (NCI).

This is part of a sample that, as a whole, favours compounds with a hit. Of some 83,000 tested, about 20% had one in any assay.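 Compound tested at a single concentration for 48 hours in 96-well plates; a percent growth value below 10 was scored as active.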 Values without a mark were called inactive. Activity calls are given as the source filed them.

The test system of this test is HL-60(TB) leukemia. The test can be described thus: NCI-60 one-dose screen, 48 h (100 = growth as untreated, 0 = no growth, -100 = all killed). As to conditions: 10 µM unless noted.
`CNC(=O)c1cc(Cn2nc(C)c(NC(=O)Nc3ccc(Cl)c(C(F)(F)F)c3)c2C)ccn1`: the growth was 103%.

With `CCN(CC)CCOC(=O)Nc1c(C(C)C)cccc1C(C)C`, the growth was 101%.

Consider `OC1CSSC1Cn1cnc2c(Nc3ccc(F)c(Cl)c3)ncnc21` (centres undefined), for which the growth was 45.8%.

Consider `c1ccc([P+](CCCc2n(Cc3ccc4ccccc4c3)c3ccccc3[n+]2Cc2ccc3ccccc3c2)(c2ccccc2)c2ccccc2)cc1`, for which the growth was 22.6%.

As for `CC1Cc2cc(F)ccc2-n2cccc21` (centres undefined), the growth is 111%.

As to `COc1ccc(/C=C/C(=O)c2ccc(Nc3ncnc4ccccc34)cc2)cc1OC`, the growth was 75.6%.

Turning to `C=CC(=O)Nc1cccc(Oc2nc(Nc3ccc(N4CCN(C)CC4)cc3)nc3ccsc23)c1`, the growth is -62% (active).

In the case of `COc1cc(/C=C/C(=O)c2ccc(Nc3nc(Nc4ccccc4)nc(Nc4ccc(Cl)cc4)n3)cc2)cc(OC)c1OC`, the growth is 64.5%.

Take `O=Nc1ccc(O)cc1`: the growth is 77%.

Take `CNC(=O)NCC1OC(n2cnc3c(NC(=O)Nc4ccccc4)ncnc32)C(O[Si](C)(C)C(C)(C)C)C1CC(=O)N(C)OC` (centres undefined): the growth was -33.1% (active).

Turning to `CN1CCN(c2ccc(Nc3ncc(Cl)c(NC[C@@H]4CCCO4)n3)cc2)CC1`, the growth was -6.65% (active).

In the case of `CCCCN(CCCC)CC(CN(CC)CC)OC(=O)Nc1ccccc1` (centres undefined), the growth is 84.1%.

Consider `S=c1nc(-c2ccccc2)oc(=NC2CCCCC2)n1C1CCCCC1`, for which the growth is -36.5% (active).

Consider `Nc1c(Br)cc(O)c2c1C(=O)c1ccccc1C2=O`, for which the growth is 41.9%.

With `CCOC(OCC)c1cnc2nc(NC(C)=O)[nH]c(=O)c2n1`, the growth is 123%.

Consider `CCN1CCN(CC(=O)Nc2ccc(-c3cn4c(n3)sc3cc(Oc5ccnc(C(=O)NC)c5)ccc34)cc2)CC1`, for which the growth was -35.4% (active).

For the compound `O=C1C(Cl)=C(Nc2cccc3cc4ccccc4nc23)C(=O)c2ccccc21`, the growth is 47.8%.

In the case of `COc1ccc(-c2nnc(SCC(=O)N3CCN(c4cc5c(cc4F)c(=O)c(C(=O)O)cn5C4CC4)CC3)o2)cc1OC`, the growth is 66.8%.

Turning to `O=C1C=CC(=O)N1Cc1ccco1`, the growth was 108%.

Take `CN(C)CCN1C(=O)c2ccc3c4c(ccc(c24)C1=O)C(=O)N(CCN=C=S)C3=O`: the growth is -51.1% (active).

On to `O=[N+]([O-])c1ccc(N/N=C\c2ccc(O)cc2O)nc1`, for which the growth is 0.875% (active).

`COC(=O)c1oc2c(C(C)=O)c(OCCN3CCCCC3)ccc2c1C`: the growth is 110%.

As for `Cc1ccc(S(=O)(=O)Nc2cc(Sc3ccccc3)c(O)c3ccccc23)cc1`, the growth was -31.2% (active).

`CC(=O)O[C@H]1CC[C@]2(C)[C@H]3CC=C4[C@@H]5CC(C)(C)CC[C@]5(C(=O)NCCNCCN)CC[C@@]4(C)[C@]3(C)CC[C@H]2C1(C)C`: the growth is -67.6% (active).

Turning to `COc1cc(C)ccc1C(=O)c1ccc(C)cc1OC`, the growth is 8.59% (active).

Consider `Nc1ncnc2c1c(-c1ccc(Oc3ccccc3)cc1)nn2C[C@@H]1SSC[C@@H]1O`, for which the growth is -0.213% (active).

With `CCc1ccc(CCC(=O)Nc2ncc(Cc3cc(Cl)ccc3Cl)s2)o1`, the growth is -44.5% (active).

Consider `CC(=O)Nc1ccc(-n2cnc3cc(-c4ccc(OCCN5CCCCC5)cc4)ccc32)cc1`, for which the growth is 98.3%.

`CC(=O)CC(=O)N(C)C`: the growth was 114%.

Regarding `O=C(CSc1nnc2sc(Nc3cccc(Cl)c3)nn12)c1ccc(F)cc1`, the growth was 82.7%.

On to `O=C(Nc1ccccc1C(=O)N/N=C(\c1ccccc1)c1ccccn1)c1ccccc1`, for which the growth is -24.1% (active).

Consider `C=C(C)[C@@H]1CC[C@]2(C)[C@H](CC[C@@H]3[C@@H]([C@@](C)(O)CCC=C(C)C)CC[C@]32C)[C@@]1(C)CCC(=O)O`, for which the growth is -24.1% [100 µM] (active).

As to `Cc1ccc(OC(=O)c2ccccc2)cc1`, the growth is 103%.

As to `COc1ccc(C(=O)C/C(=C\c2ccc(O)c(OC)c2)C(=O)NN)cc1`, the growth was 66.4%.

With `O=c1cc(CP(=O)(O)O)c2cc(O)c(-c3ccccc3)cc2o1`, the growth was 104%.

`CCCCCCCCn1ccc2cc(NC(=O)Cn3cc(CN4CCN(CC)CC4)nn3)ccc21`: the growth is 63.9%.

In the case of `CC1=C(C)C(=O)C(Nc2cccc(C(=O)OC(C)(C)C)c2)=C(Br)C1=O`, the growth is 54.9%.

Regarding `Cc1cc(N2CCN(C)CC2)nc(NCc2cc(Nc3ccnc4cc(Cl)ccc34)ccc2F)n1`, the growth is -53.5% (active).

On to `COc1ccc(-c2nn(-c3cccc(Cl)c3)cc2-c2nc(N)[nH]c(=O)c2C#N)cc1`, for which the growth was 78.7%.
